# NR3A LBD binder – modulates the human NR3A ligand-binding domain; NR3A LBD differential scanning fluorimetry, Tm shift; 0% = protein alone, 100% = glycine-bound protein; Tm shift relative to glycine control, % at 25 µM; hit rate 2.5% among 340,000;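 active = melting temperature shift of at least 10% of the positive control shift, at one fixed dose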
# ADAM17 inh – inhibitors of human ADAM17; AID 720648; recombinant ADAM17, EDANS/DABCYL FRET peptide cleavage; inhibition, % at 6.95 µM; P78536; hit rate 0.83% among 370,000;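 active = inhibition above the mean of compounds lying between control limits plus 3 SD, set per campaign, cut at about 8.5% in these data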;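 also: 0% = DMSO-only wells as the low control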
# Target sequence (P78536 215-824 limits assumed): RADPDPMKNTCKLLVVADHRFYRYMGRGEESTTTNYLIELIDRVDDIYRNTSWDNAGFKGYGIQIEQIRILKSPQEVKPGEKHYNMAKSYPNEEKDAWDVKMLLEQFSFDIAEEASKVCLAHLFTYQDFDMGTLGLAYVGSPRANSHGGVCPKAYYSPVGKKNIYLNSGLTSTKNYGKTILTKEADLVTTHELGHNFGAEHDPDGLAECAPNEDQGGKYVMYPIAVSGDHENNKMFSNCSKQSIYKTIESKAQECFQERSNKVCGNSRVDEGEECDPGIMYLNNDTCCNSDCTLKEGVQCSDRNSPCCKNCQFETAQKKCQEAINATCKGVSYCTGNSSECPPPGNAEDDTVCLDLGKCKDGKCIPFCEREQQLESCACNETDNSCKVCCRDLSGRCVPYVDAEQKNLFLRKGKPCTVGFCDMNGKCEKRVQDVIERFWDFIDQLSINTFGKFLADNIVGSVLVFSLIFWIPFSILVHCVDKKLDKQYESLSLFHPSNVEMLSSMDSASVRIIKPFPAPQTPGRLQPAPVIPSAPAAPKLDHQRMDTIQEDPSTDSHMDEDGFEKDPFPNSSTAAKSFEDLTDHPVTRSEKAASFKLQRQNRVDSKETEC
# aDG glyco act – alpha-DG glycosylation activation | Pro5-aDG cells, alpha-DG glycosylation AlphaScreen (IIH6); 0% Pro5, 100% B10-LARGE cell signal | activation, % at 10 µM | hit rate 0.22% among 360,000;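 active = activation of at least 8% versus controls, or a plate z-score of at least 8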;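 also: Pro5 are CHO cells carrying HIG-tagged alpha-DG that lacks glycosylation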
# FAS TE block – inhibitors of human fatty acid synthase thioesterase domain. inhibition, % at 15 µM. hit rate 0.67% among 360,000. P49327. recombinant FAS-TE, OMFH fluorogenic substrate, fluorescence endpoint. AID 602261;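 active = compounds whose normalised, plate-corrected inhibition of enzyme fluorescence in the single-dose primary screen is 50% or more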;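 also: 0% = DMSO with enzyme and 100% = substrate without enzyme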
# ADAM10 inh – inhibits human ADAM10; AID 720582; O14672; hit rate 0.62% among 370,000; inhibition, % at 7 µM; recombinant ADAM10, EDANS/DABCYL FRET peptide cleavage, 3 h;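 active = inhibition above a per-campaign cutoff equal to the mean of compounds falling between control-based bounds plus 3 SD, cut at about 20% in these data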;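 also: 0% = DMSO wells while the 100% control is not disclosed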
# * = called active by the depositor; i = inactive; / = no result shown. Hits are enriched below; roughly 4% of the tested compounds scored in any of these assays.
SMILES,NR3A LBD binder,ADAM17 inh,aDG glyco act,FAS TE block,ADAM10 inh
COc1cccc(C(=O)COc2ccc(NC(=O)c3ccccc3)cc2)c1,11*,-4,0,13,7
O=C(CSc1n[nH]c(-c2cccnc2)n1)Nc1ccc([N+](=O)[O-])cc1,10*,3,0,-3,9
O=C(N/N=C/c1ccc(O)cc1O)c1ccc(NC(=O)C2CCCCC2)cc1,23*,0,0,-5,-21
Cc1ccc(NC(=O)CSc2nnc(NC(=O)c3ccc(S(=O)(=O)N4CCOCC4)cc3)s2)cc1,28*,-1,0,-16,5
O=C(CC1Nc2ccccc2NC1=O)Nc1cc(Cl)cc(Cl)c1 (configuration not stated),29*,-8,1,17,-22
Cc1ccccc1NC(=O)CSc1nc2[nH]c(=O)cc(O)c2s1,-3,-3,0,-6,-2
O=C(CN1C(=O)NC2(CCCC2)C1=O)OCCOc1ccccc1Cl,0,-1,0,-5,-4
COc1ccc(CC(=O)N2CCc3cc(OC)c(OC)cc3C2O)cc1OC (configuration not stated),10*,-28,0,-5,-64
O=c1cc(-c2ccccc2)oc2ccccc12,1,-1,0,-3,-3
S=C(NCCCc1ccccc1)Nc1ccc(Cl)cc1,22*,8,0,39,10
Cc1ccc(C(=O)N/C(=C\c2ccc(-c3ccccc3[N+](=O)[O-])o2)C(=O)NCCN(C)C)cc1,1,-6,1.9*,8,-7
COc1cccc(/C=N/NC(=O)c2[nH]nc3c2CCc2ccccc2-3)c1,26*,3,0,16,-7
O=C(CCSc1ccccc1)OCn1nnc2ccccc2c1=O,-2,0,0,8,-1
O=C(Cn1c2ccccc2c(=O)c2cc([N+](=O)[O-])ccc21)Nc1ccccc1Cl,18*,-6,0,27,-16
CSC1=C(C#N)C(c2ccccc2Cl)C2=C(N1)c1ccccc1C2=O (configuration not stated),-1,-3,0,28,-17
Cn1ncc(N=Cc2ccccc2O)c1C(=O)N1CCOCC1,0,0,0,-7,4
CCCc1cc(=O)oc2cc(OCC(=O)Nc3ccccn3)ccc12,2,-18,0,38,-55
CCCc1[nH]nc2c1C(c1ccncc1)C(C#N)=C(N)O2 (configuration not stated),14*,-2,0,-3,-4
NC(=O)c1csc(-c2ccncc2)n1,-1,-6,2,-4,-9
O=C(CSc1ncn[nH]1)NC12CC3CC(CC(C3)C1)C2,0,1,1,-33,8
CCCC1NC(=O)c2cccnc2-n2c1nc1ccccc1c2=O (configuration not stated),/,-4,0,-6,-5
CC(C)CC(=O)N1CCN(c2ccc([N+](=O)[O-])c(NCc3ccccc3)c2)CC1,4,13*,0,27,18
Cc1cccc(N(CC(=O)N/N=C/c2cc([N+](=O)[O-])ccc2Cl)S(C)(=O)=O)c1C,0,/,0,51*,/
Cc1nn(-c2ccccc2)c(C)c1-c1ccccc1O,1,-2,0,2,5
Cc1ccc(S(=O)(=O)N2CCC(=O)N(C(COCc3ccc(Cl)cc3)C(C)C)CC2)cc1 (configuration not stated),-1,3,0,35,8
SMILES,NR3A LBD binder,ADAM17 inh,aDG glyco act,FAS TE block,ADAM10 inh
COc1cc(C=O)ccc1OC(=O)c1cccnc1,-1,-3,0,1,-5
N#Cc1c(NC(=O)CN2C(=O)c3ccccc3C2=O)oc(-c2ccccc2)c1-c1ccccc1,17*,-3,0,18,2
Cc1nnc(NC(=O)C(C)Sc2nnc(-c3ccco3)n2C)s1 (configuration not stated),-1,0,0,-4,2
CCCN1CCN(S(=O)(=O)c2ccc3c(c2)CC(C)N3C(=O)C2CC2)CC1 (configuration not stated),0,-4,0,0,-4
CCOc1cc(C(=O)NCc2ccc(-c3nc4ccccc4o3)cc2)cc(OCC)c1OCC,1,0,0,-10,-9
CN(CC#CC(O)(c1ccccc1)c1ccccc1)C(C)(C)C,1,-2,0,-4,4
O=C(CSc1nc2ccc(Cl)cc2[nH]1)Nc1ccc2c(c1)CCC2,21*,5,0,11,13
CCOc1nc(-c2ccc(OC)cc2)ccc1-c1noc(C)n1,25*,-106,0,21,-414
Cc1cccc2c(N=Nc3ccc(S(=O)(=O)Nc4cccc(Cl)c4)cc3[N+](=O)[O-])c(O)[nH]c12,13*,0,0,20,-1
CCOc1ccc(/C=C(\C(=O)O)c2ccc(S(=O)(=O)N3CCOCC3)s2)cc1OC,12*,-18,0,-4,-48
CN(C)S(=O)(=O)c1cccc(C(=O)N2CCN(Cc3ccccc3)CC2)c1,-1,-2,0,-4,-2
Cc1[nH]nc2c1C(c1ccc(-c3ccc(Cl)cc3)o1)C(C#N)=C(N)O2 (configuration not stated),14*,2,0,-8,7
Cc1cc(NCCN2CCOCC2)n2nc(C)c(-c3ccccc3)c2n1,-3,-2,0,-3,-8
Cc1ccc(S(=O)(=O)N(CCC(=O)O)c2ccccc2)cc1,15*,-1,0,-4,-2
CCOC(=O)C(CCCCCCC(NC(C)=O)(C(=O)OCC)C(=O)OCC)(NC(C)=O)C(=O)OCC,-2,-7,0,-2,-6
O=C(Cc1ccc([N+](=O)[O-])cc1)N1CCc2ccccc2C1,2,2,0,26,-7
CCOC(=O)c1[nH]c2ccc(OC)cc2c1NC(=S)N1CCN(c2cccc(C)c2C)CC1,12*,-6,0,26,-30
CCCOc1ccc(OCCSc2nnc(N)s2)cc1,-2,3,/,/,2
COc1ccc(OCCCC(=O)Nc2cccc([N+](=O)[O-])c2)cc1,16*,-3,0,13,-2
O=C(Nc1cccc(Cl)c1)c1nc[nH]c1C(=O)NCc1ccccc1,17*,-2,0,-6,2
Cc1nc2sc(C(c3cccc(F)c3)N3CCC(O)CC3)c(O)n2n1 (configuration not stated),10*,-5,0,-10,-10
CC(C)C(=O)Nc1c(C(=O)N2CCN(c3ncccn3)CC2)oc2ccccc12,-2,-1,0,0,-6
C/C(=N\NC(=O)CSCc1ccccc1Br)c1cccc([N+](=O)[O-])c1,22*,2,3,-3,-1
CCC(c1nnc(SCC(=O)Nc2ccc(C(N)=O)cc2)n1Cc1ccccc1)N(C)C (configuration not stated),0,-3,0,-3,3
CCN(CC)S(=O)(=O)c1ccc(C(=O)Nc2nnc(NC(=S)Nc3ccccc3)s2)cc1,28*,4,0,3,8
FC(F)Oc1ccc(NC(=S)NC2CCSc3ccccc32)cc1 (configuration not stated),17*,5,0,31,12
COCCn1cnc2c1c(=O)n(CC(=O)NC1CCCCC1)c(=O)n2Cc1ccccc1,/,0,0,-5,8

# Screening results deposited in PubChem by several laboratories.
